Screening data from PubChem BioAssay.
Compounds with a hit are over-represented: about 1.9% of the library has one in this group of screens.
Giardia kill = Small Molecules that selectively kill Giardia lamblia: qHTS; Giardia lamblia trophozoite viability; activity change, % at 7.66 µM, hits read low; 340,000 tested, 0.15% active; AID 540267, 2011; in the data active = activity change below about -80%; inconclusive = between about -30% and that limit;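 note: parasites exposed to compound for two days anaerobically before the ATP read; % is set by controls: 0 for no effect and ±100 for the full control effect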
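Giardia lamblia trophozoites (100 cells/well) were incubated with compounds for 48 h at 37 deg C under anaerobic conditions. Viability was read as ATP content by one-step luminescence after 15-30 min at room temperature.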
IL-2 act = qHTS of IL-2 Activators. 360,000 tested, 0.065% active. activation, % (series mostly up to about 46 µM). IL-2 activation reporter assay, cell-based qHTS; stimulated with anti-CD3/CD4/CD28 beads; in transgenic mouse T cells; in the data active = activation above about 50%; inconclusive = mostly about 30% to 49%; note: 0% is about no effect
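EGFP and DsRed fluorescence is measured by plate cytometry in unstimulated transgenic mouse T cells exposed to compound for 60 minutes, then stimulated 18 hours at 37 degrees C with anti-CD3/anti-CD4 beads plus anti-CD28.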
NPSR antag = qHTS Assay for Antagonists of the Neuropeptide S Receptor: cAMP Signal Transduction; 220,000 tested, 1% active; CHO-NPSR cells, cAMP TR-FRET, antagonist mode; Q6W5P4; Potency, µM (doses to about 38.3 µM), for inactives: top-dose activity change, negative = inhibition, usual class: inhibitors; note: potency is the fitted concentration of half-maximal effect; % is set by controls: 0 for no effect and ±100 for the full control effect; nearly all actives have a fitted effect of over 50% in size
Target sequence (Q6W5P4 whole entry, looked up): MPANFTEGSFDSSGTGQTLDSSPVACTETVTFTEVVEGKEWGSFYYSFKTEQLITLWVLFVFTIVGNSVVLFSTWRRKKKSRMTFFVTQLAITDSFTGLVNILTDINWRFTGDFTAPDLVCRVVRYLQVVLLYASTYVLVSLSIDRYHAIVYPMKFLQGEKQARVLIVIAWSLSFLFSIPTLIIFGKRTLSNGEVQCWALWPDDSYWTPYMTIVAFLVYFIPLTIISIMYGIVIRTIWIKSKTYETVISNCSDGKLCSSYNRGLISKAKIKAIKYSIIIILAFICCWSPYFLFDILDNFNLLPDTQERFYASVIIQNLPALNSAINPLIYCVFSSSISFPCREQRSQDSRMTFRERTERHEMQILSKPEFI
RXFP1 agonist = qHTS Assay for Agonists of the Relaxin Receptor RXFP1. Relaxin receptor 1 (Homo sapiens), Q9HBX9. HEK293T-RXFP1 cAMP TR-FRET, 30 min; response scale: percent of porcine relaxin response, buffer zero. Potency, µM (top dose mostly 57.5 µM), inactives show at the top dose activation, usual class: activators. 370,000 tested, 0.3% active; note: potency is the fitted concentration of half-maximal effect; % is set by controls: 0 for no effect and ±100 for the full control effect; nearly all actives have a fitted effect of over 60% in size
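HEK293 cells stably expressing RXFP1, treated 30 min at 37C with compounds plus PDE4 inhibitor Ro 20174; cAMP measured by HTRF TR-FRET. Normalized to buffer and 29 nM porcine relaxin; EC50 by Hill fit.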
RXFP1 antag = qHTS Assay for Antagonists of the Relaxin Receptor RXFP1. Relaxin receptor 1 (Homo sapiens), Q9HBX9. 350,000 tested, 0.59% active. HEK293-RXFP1, relaxin-stimulated cAMP HTRF, 30 min; hits give low values. activity change, negative = inhibition, % at 57.5 µM. AID 1259400, 2018;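 active = activity change of -60% or lower, but not beyond a set lower limit; inconclusive = change between -60% and -40%, or beyond the set limit; inactive = change above -40%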; note: % is set by controls: 0 for no effect and ±100 for the full control effect
BRCA1 expr act = qHTS Assay to Identify Small Molecule Activators of BRCA1 Expression; MCF7-BRCA1-FFLuc reporter, luminescence, 48 h; response scale: scaled: vehicle 0%, 10 µM genistein 100%; Potency, µM (series often up to 46.1 µM), for inactives: top-dose activation, hits mostly activators; 380,000 tested, 1.1% active; note: potency is the fitted concentration of half-maximal effect; nearly all actives have a fitted effect of over 80% in size
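First, MCF7-BRCA1-FFLuc cells (2000/well) attach for 2 h; next, compounds are pin-added and incubated 48 h at 37 °C; finally, luciferase reagent is added and luminescence read after 15 min.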
Numbers without * were called inactive; ? = inconclusive; . = not tested or not shown; [ ] = another dose, or the depositor's remark. Unless noted, calls come from the whole dose curve; as a rule, active = well fitted curve in the direction sought with a large enough effect; inconclusive = small, poorly fitted or top-dose-only effect, or another doubt; inactive = no such curve, though single readings can be large; an effect the other way counts as inactive or inconclusive.

SMILES	Giardia kill	IL-2 act	NPSR antag	RXFP1 agonist	RXFP1 antag	BRCA1 expr act
Cc1cc(C)c2c(CN(C)Cc3ccccc3)cc(=O)oc2c1	.	0	.	.	.	13µM*
COc1ccc(NC(=O)c2cc(-c3cccs3)on2)c(OC)c1	9	0	.	6%	-28	-8%
Cc1cccc(NC(=O)Cc2c(F)cccc2Cl)n1	1	-2	.	-1%	-20	?
O=C(Nc1ccc(NC(=S)NC(=O)c2cccs2)cc1)c1ccccc1	-22	-2	-9%	2%	.	35%
CCc1ccc(NC(=O)c2nc(SCc3ccccc3F)ncc2Cl)cc1	.	.	.	.	.	3%
O=C(O)c1ccc(-n2ncc3c2/C(=C/c2cccc([N+](=O)[O-])c2)CC3)cc1	4	1	-47%	0%	-2	6.3µM*
CCOC(=O)c1c(-c2ccc(C)c(C)c2)csc1NC(=O)C1CC=CCC1C(=O)O (stereo not given)	-2	0	10µM*	4%	4	-22%
CCS(=O)(=O)CCn1c([N+](=O)[O-])cnc1C	-86*	0	11%	-1%	14	-31%
C/C(=N/NC(=O)c1cccc(N2CCCC2=O)c1)c1ccncc1	2	0	-18%	3%	7	8.9µM*
Cc1ccc(N/C=C/C(=O)c2ccc(C)cc2)cc1	2	0	4%[46.1 µM]	0%	-25	113%
Cc1cccc(OCCc2c(C)[nH]c(=S)[nH]c2=O)c1	12	-1	1%	3%	-118*	-33%
COc1ccc(/C=C2\SC(=O)N(CCC(=O)Nc3ccc(S(=O)(=O)Nc4nccs4)cc3)C2=O)cc1	0	-5	7%	0%	-36	40%
O=S(=O)(c1ccccc1Br)N1CCN(c2nc(-c3cccs3)nc3ccccc23)CC1	-8	.	.	.	.	24%
Cc1cccnc1NC(=S)NC(=O)c1cccs1	?	0	-9%[46.1 µM]	-1%	12	59%
CNC(=O)c1c(I)c(NC(C)=O)c(I)c(C(=O)O)c1I	.	.	.	.	6	.
COc1cc(NC(=O)CCn2nc(C)c(S(=O)(=O)N3CCCCC3)c2C)cc(OC)c1OC	.	.	.	1%	1	.
Cc1cc(C)cc(NC(=O)C(=O)NCC(c2ccc3c(c2)OCO3)N2CCN(C)CC2)c1 (stereo not given)	.	.	.	1%	-24	.
COC(=O)CCN(Cc1ccco1)S(=O)(=O)c1ccc(F)cc1Br	10	.	.	.	.	.
O=C(NCC1CCCO1)C1CCN(C(=O)c2ccc(Cl)cc2)CC1 (stereo not given)	8	-1	4%[46.1 µM]	1%	9	-62%
COc1cc2c(NC3CCN(C)CC3)nc(N3CCCN(C)CC3)nc2cc1OCCCCCN(C)C	.	.	.	.	.	-25%
CCOC(=O)c1cnc(SCc2ccccc2)nc1N	11	-1	-11%[46.1 µM]	0%	-21	2.2µM*
Oc1ccc(Nc2ncnc3ccccc23)cc1	-15	0	.	3%	6	17%
CC(=O)N1CCc2c(sc(NC(=O)CSc3ccc(F)cc3)c2-c2nc3ccccc3s2)C1	.	.	.	9%	-3	.
OC1CCN(C(=S)NCCc2ccccc2)CC1	-11	-1	2%[46.1 µM]	-2%	-1	24%
COc1ccc(C(=O)CC(=O)c2ccccc2O)cc1	34	-2	.	0%	-1	?
SMILES	Giardia kill	IL-2 act	NPSR antag	RXFP1 agonist	RXFP1 antag	BRCA1 expr act
N#CC(C#N)=C1NC(N)=C(C#N)C(c2ccccc2)=C1C#N	.	.	.	28µM*	.	.
CCCCOc1ccc2c(c1)C(=O)c1cc(O)ccc1-2	-25	2	50%	-2%	1	3.5µM*
CC(C)(C)c1ccc(S(=O)(=O)N2CCN(c3nc(-c4ccccc4)nc4ccccc34)CC2)cc1	8	.	.	.	.	0%
O=C(CSc1nc(-c2ccccc2)ns1)N1CCOCC1	-14	0	12%	2%	14	4µM*
CCOc1ccc2nc(SCc3ccccc3C#N)sc2c1	8	0	-17%[46.1 µM]	-1%	6	7.9µM*
CCn1cc(C(=O)N(C)c2cc(C)ccc2C)c2cc(OC)c(OC)cc2c1=O	.	.	.	3%	.	3%
Cc1cc(C)n2c(Nc3ccccc3)c(-c3ccc(C)o3)nc2n1	21	.	.	.	.	15%
O=C(COC(=O)c1ccc(Cl)cc1)NC(=O)NC1CCCC1	-15	1	.	-1%	10	-16%
COc1ccc(C(=O)O/N=C(\N)c2ccc(OC)c(OC)c2)c(OC)c1	-21	-1	.	0%	-4	46%
COc1ccc(NC(=O)c2cc(-c3cccs3)on2)cc1	16	3	.	5%	-8	4.5µM*
CC(NCC(=O)NC(=O)NC1CCCC1)c1ccc(Cl)cc1Cl (stereo not given)	5	-4	.	-2%	-63*	-23%
COc1ccc(-c2cn3cccnc3n2)cc1NC(=O)c1cc(C)cc(C)c1	.	.	.	6%	0	.
Oc1ccc(/C=N/Nc2ncc(Cl)cc2Cl)cc1	7	0	.	0%	-20	13µM*
COc1ccc(NC(=S)Nc2ccccc2)cc1	-3	-1	13%	0%	6	2%
CN(C)c1ccc(-c2nc3ccccn3c2/N=C/c2ccc(Br)cc2)cc1	?	7	10µM*	3%	3	-30%
O=C(N/N=C\c1ccc(COc2ccc([N+](=O)[O-])cc2)o1)c1ccc(Cl)cc1	-26	-2	-5%[46.1 µM]	-3%	-2	-28%
CCCNC(=O)C1CCC(Cn2c(=O)c3sccc3n(CC(=O)NCc3cccc(OC)c3OC)c2=O)CC1 (stereo not given)	.	.	.	22µM*	.	3%
COc1ccccc1NC(=O)Nc1nnc(CC(=O)Nc2ccccc2)s1	.	.	-6%	2%	.	.
COc1ccc(S(=O)(=O)Cc2ccc(C(=O)NC3CCCCCC3)o2)cc1	15	0	.	2%	-102*	4%
Cc1ccc2nc(N(CCCN(C)C)C(=O)c3ccc(S(=O)(=O)N4CCc5ccccc5C4)cc3)sc2c1	-4	-1	.	0%	-65*	-104%
CN(C)CCCNc1cc(N2CCN(C3CCCCC3)CC2)c2noc3c2c1C(=O)c1ccccc1-3	.	.	.	0%	?	.
CC(C)c1ccc(/C=N/NC(=O)C2CCCC2)cc1	11	-4	.	0%	-7	60%
CCCC(=O)NC(c1ccco1)c1cc(Cl)c2cccnc2c1O (stereo not given)	-3	0	-27%[46.1 µM]	0%	-66*	-69%
CN1c2cc(Cl)ccc2-c2nc(SCC(=O)Nc3ccc(F)cc3F)ncc2S1(=O)=O	.	.	.	32µM*	1	.
C(=N\Nc1nc2ccccc2[nH]1)/c1cccs1	17	3	?	0%	-2	10µM*
